The text below walks through data of PubChem BioAssay (EPA / NIEHS).

Activity calls are given as the source filed them. Rule for the calls: active = hit-call score of the fitted dose curve at least 0.9, where 1 is the maximum; inactive = score below 0.9.

Experiment [1] in a line: APR_HepG2_CellLoss_72hr: Apredica 72-hour HepG2 Assay for Cell Loss (AID 2282915). As to conditions: high-content imaging. In a few lines: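 HepG2 cells exposed 72 h to compound at 0.39–200 uM (10 concentrations, duplicate) in 0.5% DMSO. Fixed with 3.7% formaldehyde and Hoechst 33342-stained. Imaged at 20x; nuclear count gives cell number, fitted bidirectionally versus DMSO.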

The nature of experiment [2]: APR_HepG2_P-H2AX_72hr: Apredica 72-hour HepG2 Assay for H2AX Phosphorylation (AID 2282916).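 Note: phospho-histone H2A.x immunostain intensity per cell marking DNA damage.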 The settings on record: imaging, actives raise or lower the signal. The gist of the method:
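HepG2; cpd 0.39–200 uM ×10 conc, duplicates; 0.5% DMSO; 72 hr. Fix 3.7% formaldehyde 30 min RT, 0.5% Triton X-100 10 min. Anti-phospho-H2A.x 1:200 + Hoechst 2 ug/mL, 60 min RT; ArrayScan imaging.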

A short description of experiment [3]: APR_HepG2_MitoMembPot_72hr: Apredica 72-hour HepG2 Assay for Mitochondrial Membrane Potential (AID 2282917). As to conditions: imaging, actives raise or lower the signal. The gist of the method:
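HepG2 cells dosed 72 hr with compound at 0.39–200 uM in duplicate, 0.5% v/v DMSO final. Mitochondria stained with 250 nM MitoTracker Red CMXRos for 30 min before formaldehyde fixation, imaged by high-content fluorescence; bidirectional fit versus DMSO.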

A short description of experiment [4]: APR_HepG2_MitoticArrest_72hr: Apredica 72-hour HepG2 Assay for Mitotic Arrest (AID 2282918). The settings on record: high-content imaging, actives raise or lower the signal. The gist of the method:
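HepG2 cells treated 72 h at 0.39–200 uM, 0.5% DMSO final; formaldehyde-fixed, stained with Hoechst 33342 and phospho-histone H3 antibody, imaged by high-content fluorescence; bidirectional fit versus DMSO.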

The nature of experiment [5]: APR_HepG2_MicrotubuleCSK_72hr: Apredica 72-hour HepG2 Assay for Microtubule CSK Stabilty (AID 2282919). The settings on record: HepG2 microtubule cytoskeleton, high-content imaging, actives raise or lower the signal. The gist of the method: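 HepG2 cells were exposed 72 hr to compound at 0.39–200 uM in duplicate (0.5% DMSO final), then fixed and permeabilized. Alpha-tubulin immunofluorescence was imaged by high-content microscopy, with bidirectional fitting against DMSO and taxol as positive control.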

Experiment [6] is described as follows: APR_HepG2_P-H2AX_24hr: Apredica 24-hour HepG2 Assay for H2AX Phosphorylation (AID 2282920). As to conditions: high-content imaging, actives raise or lower the signal. In a few lines: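 HepG2 cells dosed 24 h at 0.39–200 uM (10 points, duplicate, 0.5% DMSO final). Formaldehyde-fixed and permeabilized, then immunostained for phospho-H2A.x with Hoechst. Fluorescence quantified by high-content imaging, fitted bidirectionally versus DMSO.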

Experiment [7] is described as follows: APR_HepG2_StressKinase_24hr: Apredica 24-hour HepG2 Assay for Stress Kinase (AID 2282922). As to conditions: HepG2 stress kinase (phospho-c-Jun) imaging, actives raise or lower the signal. The gist of the method: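 HepG2 cells exposed 24 h to 0.39–200 uM compound in duplicate (0.5% v/v DMSO final). Cells fixed in 3.7% formaldehyde, permeabilized and immunostained for phospho-c-Jun; read by high-content fluorescence imaging, fitted bidirectionally against DMSO.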

Experiment [8] in a line: APR_HepG2_p53Act_72hr: Apredica 72-hour HepG2 Assay for p53 Activation (AID 2282923).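 Note: average cellular p53 protein immunofluorescence intensity in HepG2 cells.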 As to conditions: high-content imaging, actives raise or lower the signal. In a few lines:
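10-pt conc. 0.39–200 uM, duplicate, 0.5% DMSO; 72 hr exposure; 3.7% formaldehyde fix, 0.5% Triton perm; sheep anti-p53/Cy5 + Hoechst; ArrayScan 20x, 6 images/well; gain/loss fit vs DMSO.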

Experiment [9] is described as follows: APR_HepG2_MitoMass_72hr: Apredica 72-hour HepG2 Assay for Mitochondrial Mass (AID 2282924).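 Note: MitoTracker Red CMXRos stain intensity per cell imaged as mitochondrial mass.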 As to conditions: high-content imaging, actives raise or lower the signal. In a few lines:
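HepG2 cells dosed 72 hr at 0.39–200 uM (0.5% DMSO), in duplicate. MitoTracker Red CMXRos 250 nM loaded 30 min before formaldehyde fixation; high-content fluorescence imaging, bidirectional fit versus DMSO.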

Experiment [10] can be described thus: APR_HepG2_NuclearSize_72hr: Apredica 72-hour HepG2 Assay for Nuclear Size (AID 2282925). The settings on record: high-content imaging, actives raise or lower the signal. The gist of the method:
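HepG2 cells dosed 72 h at 0.39–200 uM (10 concentrations, duplicate) in 0.5% v/v DMSO final. Fixed, Hoechst 33342-stained nuclei imaged; nuclear diameter measured by automated image analysis. Bidirectional fit versus DMSO.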

Experiment [11] can be described thus: ATG_CRE_CIS: Attagene CIS-FACTORIAL HepG2 Assay for human cAMP Responsive Element (CRE) binding protein 3 (AID 2282926). The settings on record: HepG2 CRE cis-reporter, Attagene multiplexed mRNA; actives raise or lower the signal. In a few lines: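 HepG2 cells transiently transfected with cis-element-driven multiple reporter transcription units; CRE reporter mRNA measured 24 h after dosing by RT-PCR, 6-FAM labelling, HpaI digestion and capillary electrophoresis. Bidirectional fit versus DMSO baseline.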

The target in experiment [12] is CCAAT/enhancer-binding protein beta (Homo sapiens) (UniProt P17676). Nature of the experiment: ATG_C_EBP_CIS: Attagene CIS-FACTORIAL HepG2 Assay for human CCAAT/Enhancer Binding Protein (C/EBP) beta (AID 2282927). As to conditions: HepG2 Attagene cis-factorial transcription factor reporter; actives raise or lower the signal. In a few lines: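 HepG2 transiently transfected with multiplexed reporter units under cis-regulatory promoters reporting endogenous C/EBPb activity. After 24 h exposure, reporter mRNA assayed by RT-PCR, fluorescent labelling, HpaI digestion and capillary electrophoresis; bidirectional fitting versus DMSO.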
Chain of CCAAT/enhancer-binding protein beta (Homo sapiens) (P17676 whole entry, looked up): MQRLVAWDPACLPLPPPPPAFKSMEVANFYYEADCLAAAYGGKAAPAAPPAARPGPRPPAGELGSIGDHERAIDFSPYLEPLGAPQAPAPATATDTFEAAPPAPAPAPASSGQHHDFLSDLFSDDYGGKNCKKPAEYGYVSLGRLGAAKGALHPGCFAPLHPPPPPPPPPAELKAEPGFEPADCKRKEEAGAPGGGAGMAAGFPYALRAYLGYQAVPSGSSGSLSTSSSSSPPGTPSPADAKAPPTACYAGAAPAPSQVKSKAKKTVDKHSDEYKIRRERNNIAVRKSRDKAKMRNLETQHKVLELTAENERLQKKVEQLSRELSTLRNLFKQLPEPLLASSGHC

The nature of experiment [13]: ATG_CMV_CIS: Attagene CIS-FACTORIAL HepG2 Assay for human CMV (Internal Marker) (AID 2282928).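 Note: endpoint acts as a background internal control marker rather than a target.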 As to conditions: HepG2 CMV promoter reporter, transcription factor profiling; actives raise or lower the signal. In a few lines: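 Cell system: HepG2, transiently transfected multiple reporter units under cis promoters. Exposure: 24 h. Detection: RT-PCR, FAM labeling, HpaI digestion, capillary electrophoresis. Analysis: bidirectional, DMSO baseline.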

For experiment [14], the target named is Aryl hydrocarbon receptor (Homo sapiens) (UniProt P35869). The experiment in a line: ATG_Ahr_CIS: Attagene CIS-FACTORIAL HepG2 Assay for human Aryl Hydrocarbon Receptor (Ahr) (AID 2282930). As to conditions: HepG2 AhR cis-factorial reporter transcription; actives raise or lower the signal. In a few lines: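 HepG2 cells transiently transfected with cis-element-driven multiplexed reporter units; endogenous AhR activity read as reporter mRNA 24 h after dosing, via RT-PCR, 6-FAM labelling, HpaI digestion and capillary electrophoresis. Bidirectional fit relative to DMSO.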
Chain of Aryl hydrocarbon receptor (Homo sapiens) (P35869 whole entry, looked up): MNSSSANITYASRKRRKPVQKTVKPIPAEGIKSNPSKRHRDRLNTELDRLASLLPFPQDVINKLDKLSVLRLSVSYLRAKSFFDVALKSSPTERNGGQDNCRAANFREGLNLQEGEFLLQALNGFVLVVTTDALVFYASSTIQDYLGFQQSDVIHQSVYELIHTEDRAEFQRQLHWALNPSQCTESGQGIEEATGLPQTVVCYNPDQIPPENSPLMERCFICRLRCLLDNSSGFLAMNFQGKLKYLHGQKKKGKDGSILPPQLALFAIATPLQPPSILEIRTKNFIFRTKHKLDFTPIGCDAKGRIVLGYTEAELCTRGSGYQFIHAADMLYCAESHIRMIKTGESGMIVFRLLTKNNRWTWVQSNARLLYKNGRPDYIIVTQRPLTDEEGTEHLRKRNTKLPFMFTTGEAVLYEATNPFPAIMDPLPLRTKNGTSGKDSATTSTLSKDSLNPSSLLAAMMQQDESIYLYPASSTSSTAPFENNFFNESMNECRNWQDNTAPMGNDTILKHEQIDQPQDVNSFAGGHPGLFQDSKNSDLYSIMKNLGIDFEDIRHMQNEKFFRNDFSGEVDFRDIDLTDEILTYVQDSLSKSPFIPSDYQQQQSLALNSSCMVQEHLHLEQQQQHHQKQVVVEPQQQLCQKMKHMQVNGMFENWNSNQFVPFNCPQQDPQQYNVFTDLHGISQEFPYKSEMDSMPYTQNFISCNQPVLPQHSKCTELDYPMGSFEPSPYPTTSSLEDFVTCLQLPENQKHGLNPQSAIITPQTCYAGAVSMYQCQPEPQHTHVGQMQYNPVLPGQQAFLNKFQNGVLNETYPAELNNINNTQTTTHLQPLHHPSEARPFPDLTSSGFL

Experiment [15] is described as follows: ATG_AP_1_CIS: Attagene CIS-FACTORIAL HepG2 Assay for human Activator Protein 1 (AP-1) (AID 2282931). The settings on record: HepG2 Attagene cis-factorial AP-1 reporter mRNA; actives raise or lower the signal. In a few lines:
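Endogenous transcription-factor activity in human HepG2 liver cells is read through a cis-promoter reporter transcript, sampled 24 h after dosing. Detection uses RT-PCR with capillary electrophoresis; values come from bidirectional fitting relative to DMSO.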

A short description of experiment [16]: ATG_AP_2_CIS: Attagene CIS-FACTORIAL HepG2 Assay for human Activator Protein 2 (AP-2) (AID 2282932). As to conditions: HepG2 AP-2 cis-reporter, Attagene transcription factor profiling; actives raise or lower the signal. The gist of the method: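 HepG2 cells transiently transfected with cis-element reporter units and exposed for 24 h. Reporter mRNA measured by RT-PCR, FAM labelling, HpaI digestion and capillary electrophoresis. Changes in either direction fitted relative to DMSO.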

A short description of experiment [17]: ATG_BRE_CIS: Attagene CIS-FACTORIAL HepG2 Assay for human Bone Morphogenetic Protein (BMP) Response Element (BRE) (AID 2282933). As to conditions: HepG2 BMP response element reporter, Attagene transcription factor profiling; actives raise or lower the signal. In a few lines: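 Endogenous transcription factor activity read in transiently transfected HepG2 cells after 24 h chemical exposure. Bidirectional curve fitting against DMSO; readout is reporter transcript level by RT-PCR with capillary electrophoresis of labelled products.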

Experiment [18] concerns the target Retinoic acid receptor alpha (Homo sapiens) (UniProt P10276). Nature of the experiment: ATG_DR5_RAR_CIS: Attagene CIS-FACTORIAL HepG2 Assay for human Retinoic Acid Receptor Alpha (RARE), DR5 submotif (AID 2282934).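 For AC50: reporter responds to endogenous RAR alpha beta and gamma in HepG2 not RARA alone.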 As to conditions: HepG2 Attagene cis-factorial RARE DR5 reporter, mRNA; actives raise or lower the signal. The gist of the method: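 HepG2 cells transiently transfected with multiplexed reporter units; DR5 cis-element drives reporter through endogenous transcription factors. After 24 h dosing, reporter mRNA quantified by RT-PCR, fluorescent labeling, HpaI digestion and capillary electrophoresis; bidirectional fitting versus DMSO.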

A short description of experiment [19]: ATG_DR4_LXR_CIS: Attagene CIS-FACTORIAL HepG2 Assay for human Liver X Receptor (LXR), DR4 submotif (AID 2282929). As to conditions: HepG2 Attagene DR4 cis-reporter, mRNA transcription; actives raise or lower the signal. In a few lines:
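Cells were transfected with multiple reporter transcription units, exposed to chemicals for 24 hours, then lysed for RNA. Reporter mRNA induction was measured by RT-PCR with capillary electrophoresis detection and fitted in both directions relative to DMSO.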

Chain of Retinoic acid receptor alpha (Homo sapiens) (P10276 whole entry, looked up): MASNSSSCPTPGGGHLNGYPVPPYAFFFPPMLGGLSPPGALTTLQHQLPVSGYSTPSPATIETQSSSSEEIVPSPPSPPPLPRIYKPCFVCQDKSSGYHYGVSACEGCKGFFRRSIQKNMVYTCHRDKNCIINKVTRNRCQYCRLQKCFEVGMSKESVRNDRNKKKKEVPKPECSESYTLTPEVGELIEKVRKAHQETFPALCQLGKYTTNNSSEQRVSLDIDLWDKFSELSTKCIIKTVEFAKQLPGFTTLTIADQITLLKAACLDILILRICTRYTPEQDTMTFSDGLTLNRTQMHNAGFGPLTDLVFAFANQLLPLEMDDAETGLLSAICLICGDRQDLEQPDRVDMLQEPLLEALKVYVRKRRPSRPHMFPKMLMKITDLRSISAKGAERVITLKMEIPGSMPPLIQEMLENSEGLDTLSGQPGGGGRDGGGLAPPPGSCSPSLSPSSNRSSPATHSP

What is called AC50 is the concentration at which the activity in the assay is half-maximal. `Clc1nc(Cl)nc(Nc2ccccc2Cl)n1`: the call in experiment [1], in [2], in experiment [3], in experiment [4], in experiment [5] and in experiment [6] was inactive. The call in experiment [7], in experiment [8], in experiment [9], in experiment [10], in experiment [14] and in experiment [16] was inactive. The outcome in experiment [17] and in experiment [18] was inactive. The AC50 was 76.6 µM (active) in [11], 75.5 µM (active) in experiment [12], 27.4 µM (active) in [13] and 50 µM (active) in experiment [15].
On to `Nc1c(Cl)c(F)nc(OCC(=O)O)c1Cl`, for which the result in experiment [1], in experiment [2], in experiment [3], in experiment [4], in experiment [5] and in [6] was inactive. The molecule was called inactive in [7], in experiment [8], in [9], in experiment [10], in experiment [11] and in experiment [12]. Further, the molecule was classed as inactive in experiment [13], in experiment [14], in experiment [16], in experiment [17] and in [18].
As to `Cc1nc(N(C)C)nc(OC(=O)N(C)C)c1C`, the outcome in [1], in experiment [2], in experiment [3], in [4], in experiment [5] and in [6] was inactive. The result in [7], in experiment [9], in [10], in experiment [11], in experiment [12] and in experiment [13] was inactive. The call in [19], in [14], in [15], in [16], in [17] and in experiment [18] was inactive.
In the case of `O=C(Nc1ccccc1-c1ccc(Cl)cc1)c1cccnc1Cl`, the outcome in experiment [1], in experiment [2], in [3], in [4], in [5] and in experiment [6] was inactive. Further, the molecule was classed as inactive in experiment [7], in experiment [8], in [9], in experiment [10], in [11] and in [13]. Also, the molecule was classed as inactive in experiment [19], in experiment [14], in [16], in experiment [17] and in [18]. In addition, the AC50 in experiment [12] was 10.3 µM (active).
In the case of `COCC(C)N(C(=O)CCl)c1c(C)csc1C` (stereo not given), the concentration at half-maximal activity (AC50) is 51.5 µM (active) in [1]; 103 µM (active) in experiment [4]; 105 µM (active) in experiment [5]; 86.4 µM (active) in [6]; 1.83 µM (active) in experiment [11]. In addition, the call in experiment [2], in experiment [3], in experiment [7], in [8], in experiment [9] and in experiment [10] was inactive. Further, the outcome in experiment [12], in experiment [13], in experiment [19], in experiment [14], in experiment [16] and in experiment [17] was inactive.
For `CC1(C)CCC(=Cc2ccc(Cl)cc2)C1(O)Cn1cncn1` (stereo not given), the outcome in experiment [1], in experiment [2], in experiment [3], in experiment [4], in experiment [5] and in experiment [6] was inactive. Further, the molecule was called inactive in [7], in [8], in experiment [9], in [10], in experiment [11] and in experiment [12]. In addition, the molecule was called inactive in [13], in experiment [14], in experiment [15], in [16] and in experiment [17]. Moreover, the AC50 in experiment [18] was 18.8 µM (active).
For the molecule `COc1cc(OC)nc(NC(=O)NS(=O)(=O)c2ncccc2OCC(F)(F)F)n1`, the molecule was classed as inactive in experiment [1], in experiment [2], in [3], in [4], in experiment [5] and in [6]. Besides, the result in experiment [7], in [8], in experiment [9], in experiment [10], in experiment [11] and in experiment [12] was inactive. For the same molecule, the molecule was classed as inactive in [13], in experiment [14], in experiment [15], in experiment [16] and in experiment [17].
For the molecule `CN/C(=N\[N+](=O)[O-])NCc1cnc(Cl)s1`, the molecule was called inactive in [1], in experiment [2], in experiment [3], in experiment [4], in [5] and in [6]. Further, the outcome in experiment [7], in experiment [8], in experiment [9], in experiment [10], in [11] and in experiment [12] was inactive. Further, the call in [13], in experiment [14], in experiment [16], in experiment [17] and in [18] was inactive.
